From PubChem
FMDV inh: High Throughput Screening for Foot and Mouth Disease Virus Antivirals | AID 1159524, 2015 | 410,000 tested, 1.2% active | FMDV antiviral cell-based qHTS | Potency, µM (doses to about 57.9 µM), actives largely listed as inhibitors; calls by dose curve; tested in HEK293T cells; further: read-out not given here; nearly all actives have a fitted effect of over 45% in size
HCMV inh: qHTS Assay for inhibitors of the human cytomegalovirus (HCMV). HFF cells, HCMV-luciferase reporter, 72 h; stronger effect = lower value. activity change, negative = inhibition, % at 57.5 µM. 410,000 tested, 4.5% active. AID 1259415, 2018; in the data active means activity change below about -60%; inconclusive means no clear call, values can overlap the other calls; inactive means above about -39%
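HFF cells seeded 16 h at 37C, treated with compounds, infected with luciferase-reporter HCMV at MOI 1 PFU/cell; luciferase read at 72 h post infection, normalized to buffer-only and Salinomycin controls.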
HCV inhibitor: qHTS Assay for Inhibitors of Hepatitis C Virus (HCV); Huh7.5.1 HCVcc-Cre infection, luciferase reporter, 44 h; Potency, µM (top dose mostly 41.8 µM), usual class: inhibitors; 340,000 tested, 3.4% active; active means well fitted inhibition curve with a large enough effect; inconclusive means small, poorly fitted or top-dose-only effect, or another doubt; inactive means no such curve, though single readings can be large or run the other way
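Infectious HCVcc-Cre (~0.5 moi) was added to cells just after compound, with cells seeded 4 h earlier at 1,000 per well. Luciferase activity after 44 h culture reported infection; substrate was incubated 15 min at room temperature before reading.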
Marburg entry inh: qHTS for inhibitors of binding or entry into cells for Marburg Virus | Potency, µM (series often up to 37.8 µM), usual class: inhibitors | Marburg virus pseudotyped entry inhibition, cell reporter | 300,000 tested, 1.8% active; calls by dose curve; tested in HEK293 cells
Lassa entry inh: qHTS for Inhibitors of binding or entry into cells for Lassa Virus; Lassa virus pseudotype entry inhibition, cell reporter; Potency, µM (highest dose often 37.9 µM), most hits filed as inhibitors; 300,000 tested, 1.2% active; calls by dose curve; tested in HEK293 cells; further: nearly all actives have a fitted effect of over 50% in size
Hits are given with their value; - = inactive; ? = inconclusive; . = not tested or not shown; ! = repeats disagree. Most compounds without a hit are left out; they make up all but 7.9% or so of the library.

SMILES	FMDV inh	HCMV inh	HCV inhibitor	Marburg entry inh	Lassa entry inh
CCN1CCN(Cc2ccc(NC(=O)c3cc(NC(=O)c4cnnc5ccccc45)cc(OC)c3)cc2C(F)(F)F)CC1	-	-93.7	?	.	.
COc1cc(NC(=O)c2cc(C(C)C)on2)c(OC)cc1Cl	-	-	11.2µM	14.6µM	?
c1ccc(Nc2ccc(NCCc3c[nH]c4ccccc34)cc2)cc1	.	-	.	.	.
CCCCC(CC)C(=O)Oc1ccc(O)c(C(C)(C)C)c1 (stereo unspecified)	-	?	?	?	10µM
CCOC(=O)CS(=O)(=O)c1nc(-c2ccccc2)cc(C(F)(F)F)n1	22.4µM	-102.6	?	?	?
N#Cc1c(N)n(CCCN2CCOCC2)c2nc3ccccc3nc12	?	-	-	?	-
COC(=O)c1ccccc1NC(=O)Cc1nc(-c2ccc(OC)cc2)no1	-	-	.	.	-
NS(=O)(=O)c1ccc(NC(=O)CCn2c(=O)oc3ccccc32)cc1	-	-	.	-	-
Cc1nc(N)nc(N)c1-c1ccc([N+](=O)[O-])cc1	-	?	-	?	?
CCCN(CCC)c1ccc(/C=C/c2ccc3cc(OCC)ccc3n2)cc1	-	?	?	.	.
CC(=O)c1c(N2CCOCC2)[nH]c(-c2ccccc2)nc1=S	-	-	-	-	-
O=S(=O)(NCC1CCCO1)c1ccccc1 (stereo unspecified)	-	-	-	.	.
CN1CCN(C(c2ccc(Cl)cc2)c2cc(Cl)c3cccnc3c2O)CC1 (stereo unspecified)	-	-	?	?	10µM
COc1ccccc1NC(=S)NC1CCCCCCCCCCC1	-	-61	4.5µM	-	.
COc1ccc(Cl)cc1Nc1ncnc2c1nc1n2CCCC1	-	-	.	.	?
CCOc1ccccc1N1CCN(C(=O)c2ccc(S(=O)(=O)Nc3ccccc3)cc2)CC1	-	?	10µM	.	.
COc1ccc(NS(=O)(=O)c2cccc(C(=O)N/N=C(/C)c3ccc(-n4ccnc4)cc3)c2)cc1	-	-	-	-	-
O=C(O)c1cccc(-n2cnc3cccnc32)c1	-	-	.	-	?
O=C(CSc1nnc(-c2ccc(C(F)(F)F)cn2)s1)c1ccc(Cl)cc1	-	-	-	-	-
O=C(Nc1ccccc1)OCCN1CCN(Cc2ccccc2)CCC1=O	-	-	-	-	-
CC(=O)Oc1c(Cl)cc(Cl)cc1/C=C/c1ccc2ccccc2n1	-	-	-	-	-
COc1cc(C(Nc2ccccn2)c2ccc3ccc(C)nc3c2O)cc(OC)c1O (stereo unspecified)	35µM	.	-	?	?
CNc1ncnc2ccc(-c3ccccc3C#N)cc12	-	.	.	.	.
CN(Cc1cc([N+](=O)[O-])c2cccnc2c1O)C1CCCCC1	.	.	-	-	-
CNC(=O)C1CCC(Cn2c(=O)c3sccc3n(CC(=O)Nc3cc(F)ccc3F)c2=O)CC1 (stereo unspecified)	-	-	.	.	-
SMILES	FMDV inh	HCMV inh	HCV inhibitor	Marburg entry inh	Lassa entry inh
Cn1c(C(=O)N2CCN(c3nc4ccccc4s3)CC2)cc2sccc21	?	-73.8	-	-	-
O=C(Cc1cccs1)Nc1nc(-c2ccccc2)cs1	?	-	?	?	1.6µM
CNc1cc(-c2ccccc2C(F)(F)F)ncn1	-	.	.	.	.
CS(=O)(=O)N(CC(=O)N1CCCC1)c1ccc(Cl)cc1Cl	-	-	2.82µM	-	-
NCCCCCc1nnc(SCc2ccccc2Cl)o1	?	-76.2	-	?	?
COc1ccc(NC(=O)C(NS(=O)(=O)c2cccs2)C(C)C)cc1Cl (stereo unspecified)	-	-	-	-	-
O=[N+]([O-])c1ccc(Nc2ccccc2O)c([N+](=O)[O-])c1	-	?	.	.	.
CC/C(=N/O)C(=O)c1ccc(Br)cc1	-	-	-	-	8.9µM
CSc1ccc(CCNc2ncnc3onc(C)c23)cc1	-	-65.2	.	.	?
COc1cc(C(=O)N(Cc2ccccc2)c2cccc(C)c2)ccc1OC(F)F	-	-	.	?	-
Cc1cc2c(cc1S(=O)(=O)NCc1ccc(N(C)C)cc1)OCC(=O)N2	-	-	-	.	-
Cn1cccc1C(=O)OCC(=O)N1CCc2ccccc21	-	-	-	.	.
N#CC1=C(N)Oc2cc(O)ccc2C1c1ccc2c(c1)OCO2 (stereo unspecified)	-	-	-	-	-
O=C(O)c1ccc(CNCc2cccc(OCc3ccc(F)cc3)c2)cc1	-	?	-	-	-
C=C(C)[C@@H]1CC=C(CN2CCN(Cc3ccccc3)CC2)CC1	-	-	-	10µM	?
Cc1cc(NCCc2c[nH]c3ccccc23)ccc1Nc1cccnc1	.	-87	.	.	.
Cc1cccc(CNC(=O)c2cnn(-c3ncc(C)c(-c4cccs4)n3)c2C2CC2)n1	-	.	.	.	.
CS(=O)(=O)c1ncc(N(Cc2ccco2)Cc2cccs2)c(C(=O)Nc2ccccc2F)n1	-	-	.	-	-
CC(=O)O[C@H]1CC2(C)[C@@H](C[C@@H](O)[C@H]3[C@@]4(C)CC[C@@H](O)[C@@H](C)[C@@H]4CC[C@@]32C)C1=C(CCC=C(C)C)C(=O)O (stereo partly specified)	.	.	.	?	-
COc1cc(C2Oc3cc(C4Oc5cc(O)cc(O)c5C(=O)C4O)ccc3OC2CO)ccc1O (stereo unspecified)	?	-67	?	-	-
O=C(CSc1cccc2cccnc12)Nc1cc(C(=O)O)cc(C(=O)O)c1	-	-	11µM	-	-
O=C(OCc1cccc(F)c1)c1ccc2c(c1)-c1ccccc1C2=O	-	-	-	-	?
CCOc1ccccc1CNCc1cccn1-c1nnc(N2CCN(c3ccccc3)CC2)s1	?	-98	.	.	?
COCC(C)NC(=O)CCS(=O)(=O)c1nc(-c2ccc(OC)cc2)cc(C(F)(F)F)n1 (stereo unspecified)	31.6µM	-104.0	?	?	?
CN(Cc1ccccc1)C(=O)COC(=O)Cn1cnc2ccccc21	-	-	-	-	-
SMILES	FMDV inh	HCMV inh	HCV inhibitor	Marburg entry inh	Lassa entry inh
O=S(=O)(c1ccccc1)C1(S(=O)(=O)c2ccccc2)CCCC1	-	-	-	-	?
Oc1ccccc1C(Nc1nccs1)c1ccc2cccnc2c1O (stereo unspecified)	-	-93	4.5µM	12µM	7.3µM
O/C(=C\c1ccc2ccccc2n1)c1ccc(O)cc1O	-	-	-	7.08µM	?
CNCCNS(=O)(=O)c1cccc2cnccc12	-	.	.	?	-
CCC[C@H]1[C@H](N(C)Cc2ccccc2)CC[C@@]23CCCN2C(=O)CCC[C@@H]13	.	-	.	.	.
NC(=O)COc1ccc(/C=C2\C(=O)ON=C2c2ccccc2)cc1	25µM	-	-	?	-
COc1ccc(/C=C(/NC(=O)c2ccco2)C(=O)NCc2ccco2)cc1OC	-	?	-	-	-
CC(C)c1ccc(NC(=O)Nc2nc(C(N)c3ccccc3)cs2)cc1 (stereo unspecified)	-	-	.	.	.
CC(C)(C)c1ccc(C(=O)NC(=S)NCc2cccnc2)cc1	-	-77.9	22.4µM	?	?
CCCc1ccc(OCc2ccc(C(=O)N3CCN(c4ccccn4)CC3)o2)c(OC)c1	?	-	?	23µM	-
